From paper PMC8384837, “Expanding the binding specificity for RNA recognition by a PUF domain”

target: PUM1 PUF domain R4-WGK (Homo sapiens, UniProt Q14671 828-1176, N971W;H972G;Q975K); test: yeast three-hybrid, YBZ-1, SC-Leu-His + 0.5 mM 3-AT, 4 days; conditions: tags: N-Gal4 AD-HA kept; label: inside an RPR1-promoter hybrid RNA with tandem MS2 sites; ssRNA
In short: (§1)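 Each repeat of the Pumilio-1 PUF domain was randomized at its three base-contacting residues, and these libraries were co-expressed from a centromeric plasmid with matching RNA elements in strain YBZ-1. After four days on SC-Leu (input) or SC-Leu-His + 0.5 mM 3-AT (selection), the repeat regions were PCR-amplified and Illumina-sequenced. The interaction score compares variant frequency between input and selection as a log change, computed in log2 with a pseudocount of 1 for absent variants.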

**Q.** How did the binding signal turn out when “GGCUAGAACUAGUGGAUCCCCCGGCGCCCGGCGGCUCGAGCCCGGGUAAGUGUACAUAGUCUGCAUGCCGCCGGGCGCCAUGCCUGCAGGUCGACUCUAGAAAACAUG” was run?
**A.** 3.57 log2 enrichment (interaction score)

**Q.** With “GGCUAGAACUAGUGGAUCCCCCGGCGCCCGGCGGCUCGAGCCCGGGUAAGUGUAUAUAGUCUGCAUGCCGCCGGGCGCCAUGCCUGCAGGUCGACUCUAGAAAACAUG” as the sequence, how does the binding signal read?
**A.** 3.03 log2 enrichment (interaction score)

**Q.** How did the binding signal turn out when “GGCUAGAACUAGUGGAUCCCCCGGCGCCCGGCGGCUCGAGCCCGGGUAAGUGUAAAUAGUCUGCAUGCCGCCGGGCGCCAUGCCUGCAGGUCGACUCUAGAAAACAUG” was run?
**A.** 1.16 log2 enrichment (interaction score)

target: PUM1 PUF domain R2-LWG (Homo sapiens, UniProt Q14671 828-1176, N899L;Y900W;Q903G); test: as above; conditions: tags: N-Gal4 AD-HA kept; label: inside an RPR1-promoter hybrid RNA with tandem MS2 sites; ssRNA
In short: as §1

**Q.** Which binding signal does the source give for “GGCUAGAACUAGUGGAUCCCCCGGCGCCCGGCGGCUCGAGCCCGGGUAAGUGUAAAGAGUCUGCAUGCCGCCGGGCGCCAUGCCUGCAGGUCGACUCUAGAAAACAUG” here?
**A.** 3.16 log2 enrichment (interaction score)

**Q.** How did the binding signal turn out when “GGCUAGAACUAGUGGAUCCCCCGGCGCCCGGCGGCUCGAGCCCGGGUAAGUGUAAAAAGUCUGCAUGCCGCCGGGCGCCAUGCCUGCAGGUCGACUCUAGAAAACAUG” was run?
**A.** 8 log2 enrichment (interaction score)

**Q.** How did the binding signal turn out when “GGCUAGAACUAGUGGAUCCCCCGGCGCCCGGCGGCUCGAGCCCGGGUAAGUGUAAAUAGUCUGCAUGCCGCCGGGCGCCAUGCCUGCAGGUCGACUCUAGAAAACAUG” was run?
**A.** 1.91 log2 enrichment (interaction score)
